Several values for one entry are separate records, joined by “and”; a condition that tells them apart may be missing. Identical values can stand only once. About 83,000 compounds went through this panel and 20% of them were active in at least one assay; those are over-represented in the sample as a whole.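 Compound tested at a single concentration for 48 hours in 96-well plates; a percent growth value below 10 was scored as active.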 Activity calls are given as the source filed them.

In the experiment the test system is MDA-MB-468 breast. Nature of the experiment: NCI-60 one-dose screen, 48 h (100 = growth as untreated, 0 = no growth, -100 = all killed). The following applies: 10 µM unless noted.

On to `CCOC(=O)C(C(=O)OCC)C(c1ccccc1)N1CCN(c2ccccc2)CC1` (stereo not given), for which the growth was 108% (inactive) and 103% (inactive).

For the compound `CN1CCN(c2nc(-c3ccncc3)nc3sc4c(c23)CCCCCC4)CC1`, the growth is 62.7% (inactive).

In the case of `COc1cc2cc3c(nc2cc1OC)CCN3Cc1ccc(NC(=O)Nc2ccc(F)cc2F)cc1`, the growth was 45.6% (inactive).

Consider `COc1ccc(-c2nn(-c3ccc(NC(=O)c4ccc(Cl)c(Cl)c4)cc3)cc2-c2ccncc2)cc1Cl`, for which the growth was 47% (inactive).

As to `N#CC1=C(N)Oc2ccc3ccccc3c2C1c1ccccc1Cl` (stereo not given), the growth is 31.1% (inactive).

As to `COc1ccc([C@@H]2C(=O)N(c3cc(OC)c(OC)c(OC)c3)[C@H]2c2ccc(OC)c(O)c2)cc1`, the growth is -4.45% (active).

Take `Nc1nc(N)c2c(n1)NC(c1ccccc1)C1CCc3ccccc3C1=N2` (stereo not given): the growth is -12.7% (active).

On to `CC(=O)c1ccc(Nc2nc(C(C)=O)c(C)s2)cc1`, for which the growth was 94.5% (inactive).

For `CN1CCN(Cc2ccc(NC(=O)c3[nH]ncc3Nc3cc(OC4CCCC4)ncn3)cc2)CC1`, the growth is 16.1% (inactive).

As to `CC(=O)N1N=C(c2ccc(Nc3nc(Nc4ccc(F)cc4)nc(Nc4ccc(Cl)cc4)n3)cc2)CC1c1ccc(Cl)cc1` (stereo not given), the growth was 104% (inactive).

As for `COc1ccc(C(=O)c2sc3nc(-c4ccccc4OC)ccc3c2N)cc1OC`, the growth was 66.9% (inactive).

`COc1cc(C)cc2oc3oc(=O)c(-c4csc(-c5cc6ccccc6oc5=O)n4)cc3c(=O)c12`: the growth is 102% (inactive).

For the compound `NC(=N\N=C/c1ccc(Cl)cc1Cl)/C(N)=N\N=C/c1ccc(Cl)cc1Cl`, the growth is 62.8% (inactive).

Consider `C[n+]1c(/C=C/c2ccc([N+](=O)[O-])cc2)ccc2ccccc21`, for which the growth was 52.5% (inactive).

Consider `c1ccc(C2CC(c3cccc(Nc4ccncc4)c3)=NN2c2ccccc2)cc1` (stereo not given), for which the growth was 24.2% (inactive).

In the case of `Cc1nc2sccn2c1-c1csc(Nc2ccccc2Cl)n1`, the growth was 19% (inactive).

As for `Nc1c(C(=O)Nc2ccccc2Cl)sc2nc3c(cc12)CCCCCC3`, the growth was -1.41% (active).

Turning to `O=C1Nc2ccc(F)cc2/C1=C\c1nc(-c2ccccc2F)n2ccccc12`, the growth was 69.2% (inactive).

On to `O=c1cc(-c2ccccc2)oc2c(O)c(O)ccc12`, for which the growth is 79.5% (inactive).

For the compound `COc1ccc(/C=C/C(=O)c2ccc(O)c(CN3CCN(c4cc5c(cc4F)c(=O)c(C(=O)O)cn5C4CC4)CC3)c2)cc1`, the growth was 3.04% (active).

As for `Cn1c(COC(=O)NCCn2ccnc2)nc2c(N3CCOCC3)nc(-c3ccccc3)nc21`, the growth was -64.1% (active).

Turning to `N#Cc1c(-c2ccc(F)cc2)nc2c(C#N)c(Nc3ccccc3)nn2c1N`, the growth was 103% (inactive).

For `O=CNCCc1ccccc1`, the growth is 97.8% (inactive).

Turning to `Brc1cccc(-c2cc(-c3ccc4c(c3)OC=CO4)[nH]n2)c1`, the growth is 33.4% (inactive).

In the case of `C[C@H]1[C@H](C)CC[C@]2(CO)CC[C@]3(C)C(=CC[C@@H]4[C@@]5(C)Cc6c([nH]c7ccccc67)C(C)(C)[C@@H]5CC[C@]43C)[C@H]12`, the growth is 77.8% (inactive).

Regarding `O=C(C1=Cc2cc3ccccc3n2Cc2cnnn21)c1ccc(O)cc1`, the growth was 62.2% (inactive).

As for `O=[N+]([O-])c1cccc(/C=C/c2ccccn2)c1`, the growth is 48.1% (inactive).

Consider `C[Se]C(=O)CC1=C2C=C(F)C=CC2/C(=C\c2ccc(S(C)=O)cc2)C1C` (stereo not given), for which the growth is -46.2% (active).

With `N=c1c(S(=O)(=O)c2ccccc2)cc2c(=O)n3ccccc3nc2n1CC1CCCO1` (stereo not given), the growth is 121% (inactive).

With `COc1cc(-c2nc3ccc(C)cc3[nH]2)ccc1OCc1nnc(-c2ccc(CC(C)C)cc2)o1`, the growth was 116% (inactive).

Regarding `CC(=O)OC(C(=O)c1ccccc1)c1ccccc1` (stereo not given), the growth was 109% (inactive).

Turning to `COc1ccc(NC(=O)c2cc(OC)c(OC)c(OC)c2)cc1O`, the growth is 29.8% (inactive).

As to `S=c1[nH]c2cc(Cl)ccc2s1`, the growth is 108% (inactive).

With `COc1cc(NC(=O)COc2cc(C)nc3ccc(OC)cc23)cc(OC)c1`, the growth is 76.3% (inactive).

`Cc1ccc(C2=NNC(c3sc(Cl)nc3Cl)C2)cc1` (stereo not given): the growth was 93.5% (inactive).

For `CSC1=N/C(=C\c2cccc(OCc3ccc(Cl)cc3)c2)C(=O)N1`, the growth was 68.6% (inactive).

In the case of `CC1(C)CCCC2=C1C(=O)N(SC(Cl)(Cl)Cl)C2=O`, the growth is 79.6% (inactive).

Regarding `CCCCN[C@H]1CC[C@@]2(C)[C@@H](CC[C@@]3(C)[C@H]2[C@H](O)C[C@H]2/C(=C(\CCC=C(C)C)C(=O)OC)[C@@H](OC(C)=O)C[C@@]23C)[C@@H]1C`, the growth is 88.9% (inactive).

Regarding `Nc1ccn(C2OC(CO)C(O)C2O)c(=O)n1` (stereo not given), the growth is 76% (inactive) and 106% (inactive) and 118% (inactive).

For `CCc1nnc(NC(=O)c2nnn(-c3ccccc3)c2-c2ccco2)s1`, the growth is 95.9% (inactive).

For the compound `NC(=O)c1ccc2c(c1)OCO2`, the growth is 88.9% (inactive).

As to `O=C1c2cccc3c([N+](=O)[O-])ccc(c23)C(=O)N1CCCCl`, the growth is -62.2% [100 µM] (active).

`CCNC(=O)Nc1ccc(-c2nc3c(c(N4CCOC[C@@H]4C)n2)CCN(C2COC2)C3)cc1`: the growth is 13.5% (inactive) and -25.6% (active).

As for `CCCCCCCCCCCCCCn1cc(C2=C(c3coc4ccc(OC)cc34)C(=O)NC2=O)c2ccccc21`, the growth is 104% (inactive).

As to `CCCCN(CCCC)CCC(C)(O)c1cc2ccccc2c2ccccc12` (stereo not given), the growth is 107% (inactive).

`O=C(Nc1ccc(Br)cc1F)c1cc(Br)ccc1O`: the growth was -13.6% (active).

As for `COc1cc2cc(Oc3ccc(NC(=O)c4cccc(C(F)(F)F)c4)cc3)c(C)nc2cc1OCCN(C)C`, the growth is 81.5% (inactive).

Regarding `Cc1ccc(-c2cc3c(SCC(=O)Nc4cc(C(F)(F)F)ccc4Cl)nccn3n2)cc1`, the growth is -19.3% (active).

Consider `CCn1c(Cc2ccccc2Nc2c(Cl)cccc2Cl)nnc1SCC(=O)NN1C(=O)/C(=C/c2cc(OC)c(O)c(OC)c2)SC1=S`, for which the growth is -2.96% (active).

Take `CC(O)(CC(=O)CC(=O)c1ccccc1)c1ccccc1` (stereo not given): the growth was 94.9% (inactive) and 101% (inactive).

For `COc1ccc2c(-c3ccc(F)cc3)c(C#N)c(=NC(C)=O)oc2c1`, the growth is -8.32% (active).

On to `CCC1=C[C@H]2CN(CCc3c([nH]c4ccccc34)[C@@](C(=O)OC)(c3cc4c(cc3OC)N(C)[C@H]3[C@@](O)(C(=O)OC)[C@H](OC(C)=O)[C@]5(CC)[C@@H]6C[C@@H]6CN6CC[C@]43[C@@H]65)C2)C1`, for which the growth is 7.4% (active).

In the case of `CC1(C)C(=O)/C(=C\c2ccc(C(F)(F)F)cc2)C[C@]2(C)[C@H]3CC[C@@H]4[C@H]5[C@H](C(=O)/C=C/c6ccc(C(F)(F)F)cc6)CC[C@]5(CO)CC[C@@]4(C)[C@]3(C)CC[C@@H]12`, the growth was 104% (inactive).

As for `Cc1cccc(Cc2cnc(NC(=O)CCCOc3ccc(Cl)cc3)s2)c1`, the growth was 3.77% (active).

Turning to `Cc1ccc(CNc2ccc3nc(CCC(C)C)[nH]c3c2)cc1`, the growth was 78.3% (inactive).

On to `O=C(Nc1ccc(NC(=O)c2cc(=O)[nH]c3ccccc23)cc1)Nc1cccc(Cl)c1`, for which the growth is 64.4% (inactive).

As for `O=C(NO)c1ccc(-n2nc(-c3ccccc3)c3ccccc32)cc1`, the growth was 52.9% (inactive).

Take `COc1cc2c(cc1OC)CC[N+](CCC[N+](C)(C)C)=C2`: the growth was 103% (inactive).

With `COc1cc(/C=C2\C(=O)Nc3ccccc32)ccc1OCc1ccc(Cl)cc1`, the growth was 102% (inactive).

`CS(=O)(=O)c1nccc(-c2c(-c3cccc(OCCc4ccccc4)c3)nc3sccn23)n1`: the growth was 20.2% (inactive).

Regarding `CCCN1C(=O)/C(=c2\sc3n(c2=O)NC2C(N=3)N(CC)C(=O)N2CC)c2ccccc21` (stereo not given), the growth is 14.6% (inactive).

As for `O=C(c1ccccc1)c1ccco1`, the growth was 118% (inactive).

Consider `C=C(C(N)=O)C(N)C(=O)O` (stereo not given), for which the growth was 121% (inactive).

For the compound `O=S(=O)(Nc1ccccc1)C1CCCCC1`, the growth is 110% (inactive) and 107% (inactive).

In the case of `O=C1/C(=C/c2ccccc2)CN(C(=O)CCN2CCC(=NO)CC2)C/C1=C\c1ccccc1`, the growth is -22.7% (active).

As to `COc1nc(N)nc(-n2c(-c3ccc(C)cc3)nc3ccccc32)c1NCc1ccc(C)cc1`, the growth was 98.6% (inactive).

As to `COc1ccc(/C(=N/O)c2cc(F)c(F)c(OC)c2F)cc1O`, the growth was 18.4% (inactive).

As for `O=C(Nc1ccncc1)C(=O)c1cn(S(=O)(=O)c2ccccc2F)c2ccccc12`, the growth is 16.4% (inactive).

As for `CCN1C(=O)N(CC)C2C1NN=C1SCC(=O)N12` (stereo not given), the growth is 18.2% (inactive).

Take `Oc1ccc(C(c2ccc(O)cc2)c2ccc(Br)cn2)cc1`: the growth was -35.7% (active).

For the compound `C=C(C)[C@@H]1CC[C@]2(COC(=O)c3cccnc3)CC[C@]3(C)[C@H](CC[C@@H]4[C@@]5(C)CCCN(C(=O)c6cccnc6)C(C)(C)[C@@H]5CC[C@]43C)[C@@H]12`, the growth is 23.3% (inactive).

As to `O=C(c1c[nH]c2ccccc12)c1n[nH]c(=S)n1-c1ccc([N+](=O)[O-])cc1`, the growth was 106% (inactive).

On to `CCCCCCC(=O)C(C)C`, for which the growth was 98.8% (inactive).

Consider `CCCCOc1cc(C(=O)NCCN(CC)CC)c2ccccc2n1`, for which the growth was 81.3% (inactive) and 94.3% (inactive).

For the compound `Cn1ccnc1C(=O)/C=C/c1ccc(C(=O)Nc2nc3ccccc3[nH]2)cc1`, the growth was -3.55% (active).

`CCCC1Cc2cc(-n3nc(C)c4c3CC(C)(C)CC4=O)cc(NC3CCC(O)CC3)c2C(=O)N1` (stereo not given): the growth was -8.54% (active).

Consider `CCOC(=O)c1ccc[nH]1`, for which the growth was 100% (inactive).

As for `O=C(O)/C=C\C(=O)Nc1cccc2ccccc12`, the growth was 92.2% (inactive) and 111% (inactive).

Take `O=C(C[C@@]1(O)C(=O)Nc2c(Cl)ccc(Cl)c21)c1ccc(C2CC2)cc1`: the growth is -4.24% (active).

Take `CCCCC1COc2cccc3c2N1C=C/C3=C\C(=O)N(C)c1ccccc1` (stereo not given): the growth is 18.8% (inactive).

These data come from PubChem BioAssay (NCI).
